The list is not random: actives were taken first. Their share in the collection is about 0.78%.
L3MBTL1 inh-1 = qHTS Assay for the Inhibitors of L3MBTL1; Lethal(3)malignant brain tumor-like protein 1 (Homo sapiens), Q9Y468; AlphaScreen L3MBTL1–H3K9me1 peptide binding; Potency, µM (series often up to 57.1 µM), without a hit: at the top dose activity, negative = inhibition, most hits filed as inhibitors; 230,000 compounds, 0.66% hits; note: % is set by controls: 0 for no effect and ±100 for the full control effect; nearly all actives have a fitted effect of over 60% in size
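First, the protein-peptide complex forms for 30 min at room temperature (L3MBTL1 50 nM, biotinylated H3K9me1 peptide 75 nM). Next, compounds are pin-transferred and incubated 30 min. Finally, AlphaScreen beads are added and read after 30 min.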
APE1 inh = qHTS Assay for Inhibitors of the Human Apurinic/apyrimidinic Endonuclease 1 (APE1). DNA repair nuclease/redox regulator APEX1 (Homo sapiens), P27695. 350,000 compounds, 0.35% hits. AID 2517, 2012. recombinant APE1, TAMRA/BHQ-2 abasic DNA cleavage fluorescence. Potency, µM (top dose mostly 65.8 µM), without a hit: at the highest dose activity change, negative = inhibition, usual class: inhibitors;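 note: plate controls were vehicle for no effect and reference inhibitor for full effect; nearly all actives have a fitted effect of over 55% in size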
Target sequence (P27695 whole entry, looked up): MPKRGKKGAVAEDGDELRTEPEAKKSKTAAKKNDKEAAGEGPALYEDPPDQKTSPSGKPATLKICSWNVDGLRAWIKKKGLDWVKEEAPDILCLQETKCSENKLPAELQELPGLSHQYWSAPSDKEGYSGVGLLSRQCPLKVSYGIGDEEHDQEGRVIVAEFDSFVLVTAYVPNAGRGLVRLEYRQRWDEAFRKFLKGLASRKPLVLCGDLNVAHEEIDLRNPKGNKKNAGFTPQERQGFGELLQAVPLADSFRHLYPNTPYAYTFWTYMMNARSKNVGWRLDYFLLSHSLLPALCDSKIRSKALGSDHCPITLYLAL
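Incision of a quenched TAMRA/BHQ-2 THF abasic-site duplex (50 nM) by 0.75 nM APE1, after 15 min compound preincubation, measured as fluorescence increase over three 60 s reads. Values normalized to buffer, DMSO and NSC13755 control wells.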
BLM inh = qHTS Assay for Inhibitors of Bloom's syndrome helicase (BLM). 350,000 compounds, 0.2% hits. RecQ-like DNA helicase BLM (Homo sapiens), P54132. Potency, µM (highest dose often 56.1 µM), inactives show top-dose activity change, negative = inhibition, most hits filed as inhibitors. recombinant BLM DNA unwinding, fluorescence dequenching;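 note: plate controls were vehicle for no effect and no enzyme for full effect; nearly all actives have a fitted effect of over 35% in size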
RECQ1 inh = qHTS Assay for Inhibitors of RecQ-Like Dna Helicase 1 (RECQ1). ATP-dependent DNA helicase Q1 (Homo sapiens), P46063. RECQ1 DNA unwinding, red fluorescence kinetic read. Potency, µM (highest dose often 57.3 µM), without a hit: at the highest dose activity, negative = inhibition, usual class: inhibitors. 240,000 compounds, 0.54% hits;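 note: plate controls were vehicle for no effect and no enzyme for full effect; nearly all actives have a fitted effect of over 30% in size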
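50 nM RECQ1T1 preincubated 15 min with compound in Tris pH 8.0 buffer with MgCl2, DTT, Tween-20 and 2.5 ug/ml poly(dI-dC); started with 200 nM TAMRA/BHQ-2 forked duplex and 2 mM ATP. Unwinding read as fluorescence (525/598 nm), two reads 2 h apart.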
L3MBTL1 inh-2 = qHTS Assay for the Inhibitors of L3MBTL1: Hit Validation; shares compounds with L3MBTL1 inh-1; Potency, µM, hits mostly inhibitors; 500 compounds, 91% hits; AID 540279, 2011; L3MBTL1 methyl-lysine binding inhibition, biochemical qHTS; note: nearly all actives have a fitted effect of over 70% in size
L3MBTL1 ctr = qHTS Assay for the Inhibitors of L3MBTL1: Hit Validationin AlphaScreen Counterscreen | shares compounds with L3MBTL1 inh-1 | AlphaScreen counterscreen, signal inhibition | Potency, µM (top dose mostly 57.1 µM), inactives show at the top dose activity change, negative = inhibition, most hits filed as inhibitors | 500 tested, under 10 active | AID 602224, 2012; note: 0% is about no effect
Starred values were filed as active, the others as inactive; i = inactive; u = inconclusive; x = no result shown; [ ] = dose if it differs, or a comment. Calls come from the whole dose curve; as a rule, active = well fitted curve in the direction sought with a large enough effect; inconclusive = small, poorly fitted or top-dose-only effect, or another doubt; inactive = no such curve, though single readings can be large; an effect the other way counts as inactive or inconclusive. Potency is the fitted concentration of half-maximal effect.

SMILES	L3MBTL1 inh-1	APE1 inh	BLM inh	RECQ1 inh	L3MBTL1 inh-2	L3MBTL1 ctr
CC(=O)c1c(COC(=O)c2ccncc2)nc2ccccc2[n+]1[O-]	35µM*	4%	-2%	5%	u	-1%
COC(=O)\C(C(C)=O)=C(/C=C/C=C/N(C)C)N(C)C	14µM*	u	3%	-16%	6.7*	19%
O=S(=O)(Nc1cc(Sc2cccc3cccnc23)c(O)c2ccccc12)c1ccc(F)cc1	28µM*	9%	-6%	-15%	21*	-16%
Cc1ccc(/C=C/C(=O)OCC(=O)c2ccc3c(c2)NC(=O)CO3)o1	0%	-13%	x	x	x	x
CCCCN(C(=O)c1cccc(-n2cccc2)c1)c1c(N)n(Cc2ccccc2)c(=O)[nH]c1=O	20µM*	2.7µM*	x	x	4.2*	-29%
O=c1oc2ccccc2c(O)c1C=NCc1ccccn1	16µM*	7%	2%	10%	21*	25%
CCOC(=O)c1[nH]c2c(c1C)C(=O)CC(c1ccco1)C2 (configuration not stated)	32µM*	u	-25%	u	21*	7%
CC(/C=C\c1cccnc1)=C/C(=O)O	28µM*	-4%	-1%	-26%	27*	0%
CCc1ccccc1NS(=O)(=O)c1cc(Br)cc2c1N(C(=O)C1CC1)CC2	x	x	-5%	x	x	x
COc1ccc(Br)cc1CNC(=O)CCSCc1ccc(C)cc1	x	x	-11%	x	x	x
O=C(O)C(O)c1ccccc1 (configuration not stated)	7%	2%	3%	-12%	x	x
O=c1/c(=C/c2ccccn2)sc2nc3ccccc3n12	5%	-2%	-8%	-8%	x	x
Cc1ccc(-c2cc(C3C4C=CCCC4(C)C(=O)N3Cc3ccccc3)ccc2F)cc1 (configuration not stated)	x	0%	-11%	3%	x	x
O=C(CSc1nnc(C2COc3ccccc3O2)o1)Nc1nccs1 (configuration not stated)	22µM*	17%	6%	-3%	u	13%
Cc1ccc(-n2c(C)nc3oc4ccccc4c(=O)c3c2=O)cc1	40µM*	4%	0%	4%	27*	-2%
CCCCC1(C)OC(=O)C(=Cc2ccc(-c3ccc(Cl)c(C(=O)O)c3)o2)C(=O)O1 (configuration not stated)	7.9µM*	u	6%	u	13*	1%
COc1cc2c(C#N)c(N3CCCC3)nc(N)c2c(N)n1	u	9%	u	-9%	x	x
C[C@H]1[C@H](C)CC[C@]2(C=O)CC[C@]3(C)C(=CC[C@@H]4[C@@]5(C)C[C@@H](O)[C@H](O)[C@@](C)(CO)[C@@H]5CC[C@]43C)[C@H]12	x	-10%	-5%	6%	x	x
O=C[C@H](O)[C@@H](O)[C@@H](O)[C@H](O)CO	x	1%	x	x	x	x
COc1ccccc1-c1cc(=O)c2cc(O)ccc2o1	x	11%	1%	-1%	x	x
O=C(Oc1c(CN2CCOCC2)cc(Cl)c2cccnc12)c1ccccc1F	14µM*	-2%	4%	-6%	27*	2%
Cc1ccnc(NC(c2cccnc2)c2ccc3cccnc3c2O)c1 (configuration not stated)	13µM*	3%	-4%	-1%	11*	-91%
CCOc1ccccc1-c1nnc2n1N=C(c1cccc(OC)c1)CS2	x	-7%	2%	-12%	x	x
Cc1ccc(C)c(NC(=O)CN(C)C(=O)c2cccc(-n3cccc3)c2)c1	8.9µM*	3µM*	x	x	2.7*	u
CCC(C(=O)Nc1nnc2n1CCS2)c1ccccc1 (configuration not stated)	x	x	-2%	x	x	x
SMILES	L3MBTL1 inh-1	APE1 inh	BLM inh	RECQ1 inh	L3MBTL1 inh-2	L3MBTL1 ctr
CC(=O)Nc1ccc(NC(=O)CC2Sc3ccccc3NC2=O)cc1 (configuration not stated)	x	x	-1%	x	x	x
CC(=O)N(O)C/C=C/c1cccc(Oc2ccccc2)c1	x	-2%	-9%	-4%	x	x
O=C(CCS(=O)(=O)c1ccc(Br)cc1)Nc1cc(F)ccc1F	28µM*	u	-2%	-18%	27*	10%
CC(C)[C@H](NC(=O)c1ccccc1Cl)C(=O)Nc1nc(-c2ccccn2)cs1	35µM*	-2%	1%	-3%	24*	18%
Cc1c(C(=O)OCCOC(C)C)[nH]c2c1C(=O)CC(c1ccco1)C2 (configuration not stated)	25µM*	u	-12%	-2%	24*	-2%
CCOC(=O)CN1C(=O)S/C(=C\c2ccc(-c3ccc(C(=O)O)c(Cl)c3)o2)C1=O	28µM*	15µM*	-2%	x	13*	-1%
CCN(CC(=O)Nc1c(F)cccc1F)C(=O)/C=C/c1ccc2ccccc2n1	3.2µM*	1.7µM*	x	x	1.7*	8%
COc1ccc2[nH]c(=O)cc(C(=O)O)c2c1	22µM*	u	-13%	-20%	3.4*	0%
CNC(=S)N/N=C/c1ccc(-c2cccc(C(=O)O)c2)o1	x	1%	-3%	-1%	x	x
C#CC(C)OC(=O)Nc1cccc(Cl)c1 (configuration not stated)	x	10%	-3%	7%	x	x
CN=c1scc(C)n1/N=C/c1cc(Br)c(O)c(OC)c1	-6%	0%	-7%	i	x	x
COc1ccc(OC)c(Nc2ncnc3c2nc2n3CCCC2)c1	x	x	0%	x	x	x
CCN(Cc1ccccc1)C(=O)CN1C(=O)CSc2ccc(S(=O)(=O)N(CC)CC)cc21	x	x	-1%	x	x	x
Cc1cc(C(c2ccc(C)o2)c2ccc(C)o2)c(O)c([N+](=O)[O-])c1	x	12%	-10%	-14%	x	x
Cc1cc(C)n(-c2nnc3c4ccccc4n(C)c3n2)n1	28µM*	-10%	-9%	i	u	u
CCc1ccccc1NC(=O)CSc1ccsc1[N+](=O)[O-]	28µM*	9%	-22%	-2%	24*	-3%
CCS(=O)(=O)N1Cc2ccccc2CC1C(=O)Nc1nnc(SCc2ccc(C#N)cc2)s1 (configuration not stated)	18µM*	4%	-29%	0%	3.4*	20%
Cc1cc2c(cc1S(=O)(=O)Nc1cccc(C(F)(F)F)c1)OCCN2C	x	x	1%	x	x	x

Compound activity deposited in PubChem BioAssay by National Center for Advancing Translational Sciences (NCATS).
